Results as given in publication PMC5540273 (PLoS ONE, 2017).

What was measured:
Settings in all cases: concentration: 1 μM, replicates: in singlicate; n = 1
PKMYT1 = test system: PKMYT1
PKN1 = test system: PKN1
PKN2 = test system: PKN2
PLK1 = test system: PLK1
PLK2 = test system: PLK2
PLK3 = test system: PLK3
PLK4 = test system: PLK4
PRKCD = test system: PRKCD
PRKCE = test system: PRKCE
PRKCH = test system: PRKCH
PRKCI = test system: PRKCI
PRKCQ = test system: PRKCQ
PRKD1 = test system: PRKD1
PRKD2 = test system: PRKD2
PRKD3 = test system: PRKD3
PRKG1 = test system: PRKG1
PRKG2 = test system: PRKG2
PRKR = test system: T1, PRKR
T1 construct: gene EIF2AK2

PRKX = test system: PRKX
PRP4 = test system: PRP4
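Also: KINOMEscan kinase panel screen.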

Compound	%Inh (PKMYT1)	%Inh (PKN1)	%Inh (PKN2)	%Inh (PLK1)	%Inh (PLK2)	%Inh (PLK3)	%Inh (PLK4)	%Inh (PRKCD)	%Inh (PRKCE)	%Inh (PRKCH)	%Inh (PRKCI)	%Inh (PRKCQ)	%Inh (PRKD1)	%Inh (PRKD2)	%Inh (PRKD3)	%Inh (PRKG1)	%Inh (PRKG2)	%Inh (PRKR)	%Inh (PRKX)	%Inh (PRP4)
CN1c2ccc(CNc3ccc(F)cc3)cc2-c2c(cnn2C)S1(=O)=O	0%	0%	0%	11%	15%	11%	0%	0%	5%	0%	0%	12%	17%	0%	0%	0%	0%	0%	0%	11%
NS(=O)(=O)CCc1cccc(Nc2nccc(-c3c(-c4cccc(NC(=O)c5c(F)cccc5F)c4)nn4ccccc34)n2)c1 [GSK336735]	0%	0%	0%	0%	25%	48%	12%	40%	0%	32%	11%	55%	40%	12%	56%	2%	0%	0%	13%	18%
Cc1c(Cn2c(C)nn3c(=O)cc(N4CCOC(C)C4)nc23)cccc1C(F)(F)F (centres unmarked) [GSK2344444]	0%	0%	0%	0%	0%	0%	0%	0%	0%	0%	0%	0%	0%	0%	22%	14%	0%	0%	3%	0%
Cl.Nc1ncnc2occ(-c3ccc(NC(=O)Nc4cc(C(F)(F)F)ccc4F)cc3)c12 [SB-707548]	0%	0%	0%	5%	98.8%	98%	35%	27%	10%	1%	25%	15%	0%	20%	29%	11%	7%	28%	9%	8%
CSc1ccc(-c2cc3ncnc(SCC(=O)O)c3s2)cc1	10%	8%	0%	0%	0%	0%	11%	17%	26%	2%	0%	0%	18%	0%	9%	0%	0%	0%	0%	0%
COc1ccc(S(=O)(=O)NC2CCN(c3cc(C)nc(Nc4cccc(C#N)c4)n3)CC2)cc1.O=C(O)C(F)(F)F [GSK1653539]	0%	0%	0%	0%	0%	0%	0%	0%	0%	11%	3%	0%	60%	19%	48%	0%	0%	1%	0%	3%
Cc1c2ccc(N(C)c3ccnc(Nc4cccc(S(N)(=O)=O)c4)n3)cc2nn1Cc1ccccc1.Cl.Cl [GW787226]	0%	0%	0%	0%	0%	15%	50%	0%	0%	0%	0%	0%	0%	0%	0%	0%	0%	0%	0%	0%
Cc1nnc(-c2ccc3occ(-c4ccc(C(C)O)cc4)c3c2)o1 (centres unmarked)	0%	0%	0%	2%	0%	0%	21%	11%	0%	0%	12%	5%	11%	20%	0%	10%	34%	0%	0%	0%
NCC(NC(=O)c1cc(-c2cn[nH]c2)c(-c2ccnc3[nH]ccc23)s1)c1ccccc1.O=C(O)C(F)(F)F.O=C(O)C(F)(F)F (centres unmarked) [GSK1325775]	0%	52%	66%	14%	5%	14%	29%	99.8%	98.7%	95.1%	25%	90.3%	0%	45%	55%	84%	93.6%	27%	97.8%	72%
O=c1cc(N2CCOCC2)nc2n(Cc3cccc4ccccc34)ccn12 [GSK2333389]	4%	15%	0%	0%	0%	0%	0%	0%	0%	0%	7%	0%	0%	0%	23%	10%	0%	0%	26%	2%
Nc1nccc(-c2c(-c3ccc(F)cc3)ncn2C2CCN(CC(F)(F)F)CC2)n1 [SB-236560]	20%	0%	0%	0%	0%	0%	17%	0%	19%	0%	14%	12%	0%	0%	0%	0%	27%	0%	0%	7%
O=c1cc(N2CCOCC2)nc2n(Cc3cccc(F)c3)ccn12 [GSK2297430]	0%	20%	0%	1%	0%	0%	0%	2%	3%	31%	0%	11%	6%	0%	0%	10%	0%	0%	2%	0%
O=C(c1ccc(-c2cc(-c3c[nH]nc3-c3ccccn3)ccn2)cc1)N1CCOCC1 [GW812171]	6%	0%	0%	0%	14%	28%	0%	12%	14%	0%	15%	0%	0%	17%	0%	10%	0%	20%	0%	0%
COc1cc2c(cc1OCCN1CCN(C)CC1)ncc1c3ccc(C#N)cc3[nH]c21	0%	56%	25%	0%	16%	16%	0%	1%	0%	0%	22%	17%	0%	0%	10%	0%	13%	30%	19%	79%
CN(C1=C(c2ccccc2)C(=O)NC1=O)c1ccccc1 [SB-334860]	8%	20%	0%	3%	2%	0%	21%	0%	22%	6%	33%	7%	0%	14%	25%	0%	16%	17%	2%	0%
Cc1cccc(-c2nc(Nc3ccc4ncsc4c3)c3ccccc3n2)n1 [GW867588]	9%	14%	0%	12%	19%	16%	14%	7%	27%	0%	14%	5%	98.7%	99.8%	66%	0%	0%	17%	0%	0%
CCc1ccnc(/C=C/c2n[nH]c3cc(Sc4ccccc4C(=O)NC)ccc23)c1	0%	9%	0%	0%	0%	0%	83%	9%	12%	0%	1%	0%	0%	15%	0%	0%	0%	0%	29%	0%
Cc1nnc(-c2ccc3ncc(-c4ccc(S(C)=O)cc4)n3c2)o1 (centres unmarked)	3%	0%	0%	0%	11%	12%	0%	14%	0%	0%	0%	0%	0%	13%	0%	0%	0%	0%	19%	2%
C[C@@H](Oc1cc(-n2cnc3ccc(NC(=O)NC(C)(C)C)cc32)sc1C(N)=O)c1ccccc1Cl [GSK346294]	5%	0%	0%	99.9%	96%	87%	0%	5%	19%	21%	0%	15%	2%	14%	24%	3%	15%	0%	21%	43%
